Laboratory results from PubChem BioAssay (NCATS).
Inconclusive results are not listed. The source made the active and inactive calls. The call rests on the fitted dose curve; in most records, active means well fitted curve in the direction sought with a large enough effect; inconclusive means small, poorly fitted or top-dose-only effect, or another doubt; inactive means no such curve, though single readings can be large; an effect the other way counts as inactive or inconclusive.

Columns and labels:
[1] = qHTS of pediatric cancer cell lines to identify multiple opportunities for drug repurposing: Primary screen for MG 63 (6-TG R) cells (AID 1347105); settings: MG 63 (6-TG R) viability, CellTiter-Glo, 48 h; series mostly up to 46 µM; further: nearly all actives have a fitted effect of over 50% in size
Outline: (§1)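 Phenotypic viability qHTS, 48 h compound exposure, CellTiter-Glo luminescence read-out; multi-concentration dosing so that potency and efficacy derive directly from the primary screen's curves.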

[2] = qHTS of pediatric cancer cell lines to identify multiple opportunities for drug repurposing: Primary screen for control Hh wild type fibroblast cells (AID 1347106); settings: Hh wild-type fibroblast viability, CellTiter-Glo luminescence, 48 h; series mostly up to 46 µM; further: nearly all actives have a fitted effect of over 55% in size;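 on activity change, negative = cytotoxic: a drop in luminescence marks cytotoxicity and a rise apparent proliferation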
Outline: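 Viability after 48 h compound treatment at 37C, 500-1,000 cells/well, read as ATP luminescence with CellTiter-Glo. Primary screens used 11-point (MIPE, 0.78 nM-46 µM) or 8-point (NPC, 0.59 nM-46 µM) final concentrations; follow-up screens used 11-point dilutions.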

[3] = qHTS of pediatric cancer cell lines to identify multiple opportunities for drug repurposing: Primary screen for Rh30 cells (AID 1347107); settings: Rh30 rhabdomyosarcoma viability, CellTiter-Glo luminescence, 48 h; series mostly up to 46 µM; further: nearly all actives have a fitted effect of over 75% in size
Outline: (§2)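 Cells (500-1,000/well) in growth media were settled 5 h at 37 degrees C, then given compounds for 48 h. Viability was read as CellTiter-Glo luminescence. Primary runs used MIPE at 11 points (0.78 nM-46 µM) and NPC at 8 points (0.59 nM-46 µM); follow-ups used 11 points.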

[4] = qHTS of pediatric cancer cell lines to identify multiple opportunities for drug repurposing: Primary screen for Rh41 cells (AID 1347108); settings: Rh41 rhabdomyosarcoma viability, CellTiter-Glo luminescence, 48 h; series mostly up to 46 µM; further: nearly all actives have a fitted effect of over 70% in size;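 on activity change, negative = cytotoxic: luminescence drop marks cytotoxic hits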
Outline: as §1

[5] = qHTS of pediatric cancer cell lines to identify multiple opportunities for drug repurposing: Confirmatory screen for A673 cells (AID 1347110); settings: A673 Ewing sarcoma cell viability; series mostly up to 45.9 µM;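 further: cells exposed to compound for 48 h before the viability read; nearly all actives have a fitted effect of over 65% in size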
Outline: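 A673 cells at 500-1,000 cells/well were dosed 5 h after plating, in dilution series up to 46 uM final; primary runs used 8 or 11 points and confirmatory runs used 11 points. Viability was read by CellTiter-Glo luminescence after 48 h, against DMSO and 2.3 uM bortezomib controls.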

[6] = qHTS of pediatric cancer cell lines to identify multiple opportunities for drug repurposing: Confirmatory screen for SK-N-MC cells (AID 1347111); settings: SK-N-MC cell viability; series mostly up to 45.9 µM;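 further: cells exposed to compound for 48 h before the readout; nearly all actives have a fitted effect of over 70% in size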
Outline: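 Metabolically active cells were quantified by ATP-dependent luminescence (CellTiter-Glo, 15 min at room temperature) following 48 h treatment. Cells had been plated at 500-1,000 per well and settled for 5 h beforehand.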

[7] = qHTS of pediatric cancer cell lines to identify multiple opportunities for drug repurposing: Confirmatory screen for BT-12 cells (AID 1347112); settings: BT-12 rhabdoid tumor cells, viability; series mostly up to 45.9 µM; further: nearly all actives have a fitted effect of over 55% in size
Outline: as §2

[8] = qHTS of pediatric cancer cell lines to identify multiple opportunities for drug repurposing: Confirmatory screen for LAN-5 cells (AID 1347113); settings: LAN-5 neuroblastoma cell viability; series mostly up to 45.9 µM; further: nearly all actives have a fitted effect of over 65% in size
Outline: as §2

[9] = qHTS of pediatric cancer cell lines to identify multiple opportunities for drug repurposing: Confirmatory screen for DAOY cells (AID 1347114); settings: DAOY medulloblastoma cells viability, cytotoxicity qHTS; series mostly up to 45.9 µM; further: nearly all actives have a fitted effect of over 65% in size
Outline: (§3)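 Viability measured as metabolically active cells via CellTiter-Glo luminescence following 48 hours of compound exposure, 11-point dilutions in confirmatory testing. 500-1,000 cells/well plated 5 hours before dosing; controls were DMSO and 2.3 µM bortezomib.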

[10] = qHTS of pediatric cancer cell lines to identify multiple opportunities for drug repurposing: Confirmatory screen for SJ-GBM2 cells (AID 1347116); settings: SJ-GBM2 glioblastoma cells, viability; series mostly up to 45.9 µM; further: nearly all actives have a fitted effect of over 60% in size
Outline: as §3

[11] = qHTS of pediatric cancer cell lines to identify multiple opportunities for drug repurposing: Confirmatory screen for BT-37 cells (AID 1347117); settings: BT-37 pediatric cancer cells, viability; activity change, negative = cytotoxic: at 45.9 µM (top of the series); further: nearly all actives have a fitted effect of over 55% in size
Outline: as §2

[12] = qHTS of pediatric cancer cell lines to identify multiple opportunities for drug repurposing: Confirmatory screen for TC32 cells (AID 1347118); settings: TC32 Ewing sarcoma cells viability qHTS; series mostly up to 45.9 µM;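 further: cells exposed to compound for 48 h before the read; nearly all actives have a fitted effect of over 65% in size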
Outline: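 TC32 cells, 500-1,000/well in growth medium, compound-treated 48 h at 37 °C; viability from CellTiter-Glo luminescence. Primary screen: MIPE 11-point (0.78 nM–46 µM final), NPC 8-point (0.59 nM–46 µM final); confirmatory at 11-point dilutions.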

[13] = qHTS of pediatric cancer cell lines to identify multiple opportunities for drug repurposing: Confirmatory screen for MG 63 (6-TG R) cells (AID 1347119); settings: MG-63 (6-TG resistant) osteosarcoma viability; series mostly up to 45.9 µM; further: nearly all actives have a fitted effect of over 55% in size
Outline: as §2

[14] = qHTS of pediatric cancer cell lines to identify multiple opportunities for drug repurposing: Confirmatory screen for control Hh wild type fibroblast cells (AID 1347121); settings: viability qHTS; series mostly up to 45.9 µM; further: nearly all actives have a fitted effect of over 70% in size
Outline: as §2

[15] = qHTS of pediatric cancer cell lines to identify multiple opportunities for drug repurposing: Confirmatory screen for U-2 OS cells (AID 1347122); settings: U-2 OS osteosarcoma cell viability; series mostly up to 45.9 µM; further: nearly all actives have a fitted effect of over 65% in size
Outline: as §2

[16] = qHTS of pediatric cancer cell lines to identify multiple opportunities for drug repurposing: Confirmatory screen for Rh41 cells (AID 1347123); settings: Rh41 rhabdomyosarcoma cells, viability/cytotoxicity qHTS; series mostly up to 45.9 µM; further: nearly all actives have a fitted effect of over 60% in size
Outline: as §2

[17] = qHTS of pediatric cancer cell lines to identify multiple opportunities for drug repurposing: Confirmatory screen for RD cells (AID 1347124); settings: RD rhabdomyosarcoma cell viability; series mostly up to 45.9 µM
Outline: as §2

[18] = qHTS of pediatric cancer cell lines to identify multiple opportunities for drug repurposing: Confirmatory screen for Rh18 cells (AID 1347125); settings: Rh18 rhabdomyosarcoma cells, viability; series mostly up to 45.9 µM; further: nearly all actives have a fitted effect of over 55% in size
Outline: as §2

[19] = qHTS of pediatric cancer cell lines to identify multiple opportunities for drug repurposing: Confirmatory screen for NB1643 cells (AID 1347109); settings: NB1643 neuroblastoma cell viability; series mostly up to 45.9 µM; further: nearly all actives have a fitted effect of over 45% in size
Outline: as §2

Measured: Potency
Potency means the concentration at half of the fitted maximal effect.

CC(C)(O)CC[C@@H](O)[C@](C)(O)[C@H]1CC[C@@]2(O)C3=CC(=O)[C@@H]4C[C@@H](O)[C@@H](O)C[C@]4(C)[C@@H]3CC[C@]12C
inactive: [1] | [2] | [3] | [4]

O=c1[nH]c(=O)n([C@H]2C[C@@H](O)[C@@H](CO)O2)cc1C=CBr
inactive: [1] | [2] | [3] | [4]

O=C(O)C=Cc1ccc(Cn2ccnc2)cc1
inactive: [1] | [2] | [3] | [4]

CCOC(=O)[C@H](CCc1ccccc1)N[C@@H](C)C(=O)N1[C@@H](C(=O)O)C[C@H]2CCC[C@@H]21
inactive: [2]
active: [1] 18700 nM | [3] 18700 nM | [4] 11800 nM

COc1ccc(Nc2nccc(NCCO)n2)cc1
inactive: [1] | [2] | [3] | [4]

COC(=O)[C@H](CCCN=C(N)N)NS(=O)(=O)c1ccc(C)cc1
inactive: [1] | [2] | [3] | [4]

COC[C@H](NC(=O)c1cnc(C)s1)C(=O)N[C@@H](COC)C(=O)N[C@@H](Cc1ccccc1)C(=O)[C@@]1(C)CO1
inactive: [14]
active: [1] 235 nM | [2] 935 nM | [3] 1660 nM | [4] 296 nM | [5] 165 nM | [6] 36.9 nM | [7] 414 nM | [8] 329 nM | [9] 104 nM | [10] 131 nM | [11] 165 nM | [12] 165 nM | [13] 92.8 nM | [15] 329 nM | [16] 46.5 nM | [17] 82.7 nM | [18] 208 nM

Cn1cc(CNCC2CCN(c3ncc(C(=O)NO)cn3)CC2)c2ccccc21
active: [1] 187 nM | [2] 2640 nM | [3] 1180 nM | [4] 148 nM | [19] 165 nM | [7] 369 nM | [9] 261 nM | [10] 208 nM | [13] 131 nM | [15] 208 nM | [16] 32.9 nM | [17] 329 nM | [18] 131 nM

CC(C)C[C@H](NC(=O)CNC(=O)c1cc(Cl)ccc1Cl)B1OC(=O)CC(CC(=O)O)(C(=O)O)O1 (stereo partly drawn)
active: [1] 148 nM | [2] 1050 nM | [3] 1480 nM | [4] 296 nM | [19] 261 nM | [5] 293 nM | [6] 131 nM | [7] 414 nM | [8] 233 nM | [9] 165 nM | [10] 147 nM | [11] 522 nM | [12] 465 nM | [14] 16500 nM | [15] 827 nM | [16] 233 nM | [17] 414 nM | [18] 369 nM
